Experimental data from PubChem BioAssay (EPA / NIEHS).
Where “and” joins values, the source holds several entries; their conditions need not be identical. Equal values may be shown once. More than one record can exist for a structure, and the calls need not agree. Calls of active or inactive are those of the source. How the source made its calls: active means hit-call score of the fitted dose curve at least 0.9, where 1 is the maximum; inactive means score below 0.9.

Assays:
[1] = read-out: Interleukin-8 (IL8), CXCL8 (gene 3576); experiment: BSK_MyoF_IL8: BioMAP Diversity Plus: MyoF Assay for Interleukin-8 (IL8) Biomarker Activity (AID 2284261); conditions: primary human lung fibroblasts
In short: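 Human lung fibroblast (MyoF system) cultures dosed for 24 h, then IL-8 measured by ELISA. Response taken relative to DMSO; parallel SRB total-protein staining for cytotoxicity.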

CD90, THY1 (gene 7070) = experiment: BSK_BF4T_CD90: BioMAP Diversity Plus: BF4T Assay for CD90 Biomarker Activity (AID 2284262); conditions: primary human bronchial epithelial cells with fibroblasts
In short: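 CD90 levels by ELISA after 24 h treatment of human bronchial epithelial cell/dermal fibroblast cultures, analysed versus DMSO. Overt cytotoxicity checked in parallel cultures by sulforhodamine B staining.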

[2] = read-out: Interleukin-8 (IL8), CXCL8 (gene 3576); experiment: BSK_BF4T_IL8: BioMAP Diversity Plus: BF4T Assay for Interleukin-8 (IL8) Biomarker Activity (AID 2284263); conditions: primary human bronchial epithelial cells with fibroblasts
In short: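 Human bronchial epithelial cells with dermal fibroblasts co-culture; IL-8 measured by ELISA 24 hours after dosing, fitted vs DMSO. Cytotoxicity tracked in parallel cultures by SRB total-protein staining.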

[3] = read-out: Interleukin-1 alpha (IL1a), IL1A (gene 3552); experiment: BSK_BF4T_IL1a: BioMAP Diversity Plus: BF4T Assay for Interleukin-1 alpha (IL1a) Biomarker Activity (AID 2284264); conditions: primary human bronchial epithelial cells with fibroblasts
In short: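 ELISA read-out of IL-1α from bronchial epithelial cell/dermal fibroblast co-cultures 24 h after compound addition. Increases scored against DMSO negative control. Cytotoxicity monitored by sulforhodamine B staining of parallel cultures.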

Decorin, DCN (gene 1634) = experiment: BSK_MyoF_Decorin: BioMAP Diversity Plus: MyoF Assay for Decorin Biomarker Activity (AID 2284265); conditions: primary human lung fibroblasts
In short: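 Human lung fibroblast cultures were dosed for 24 h, and decorin was then measured by ELISA. Parallel cultures were stained with sulforhodamine B for total protein as a cytotoxicity check. Gain of signal was fitted relative to DMSO.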

KRT18 (gene 3875) = experiment: BSK_BF4T_Keratin818: BioMAP Diversity Plus: BF4T Assay for Keratin 818 Biomarker Activity (AID 2284266); conditions: primary human bronchial epithelial cells with fibroblasts
In short: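 Keratin 8/18 levels quantified by ELISA after 24 h chemical treatment of bronchial epithelial cell/dermal fibroblast co-cultures, fitted in positive direction relative to DMSO. Parallel SRB staining tracks overt cytotoxicity.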

[4] = BSK_MyoF_SRB: Viability Assessment in the BioMAP Diversity Plus: MyoF Assay (AID 2284267); conditions: primary human lung fibroblasts;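 further: total protein by SRB absorbance in parallel cultures as cytotoxicity measure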
In short: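 Cytotoxicity read-out: after 10% TCA fixation, parallel human lung fibroblast cultures were stained with 0.1% SRB at 24 h post-dosing and read at 560 nm; DMSO served as baseline.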

[5] = read-out: Matrix Metallopeptidase 1 (MMP1), MMP1 (gene 4312); experiment: BSK_MyoF_MMP1: BioMAP Diversity Plus: MyoF Assay for Matrix Metallopeptidase 1 (MMP1) Biomarker Activity (AID 2284268); conditions: primary human lung fibroblasts
In short: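 Human lung fibroblast primary cells; MMP1 measured by ELISA 24 h after dosing, fitted in the positive direction relative to DMSO. Parallel SRB staining (0.1%, after 10% TCA fixation, 560 nm) assesses overt cytotoxicity.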

[6] = read-out: TIMP metallopeptidase inhibitor 1 (TIMP1), TIMP1 (gene 7076); experiment: BSK_MyoF_TIMP1: BioMAP Diversity Plus: MyoF Assay for TIMP metallopeptidase inhibitor 1 (TIMP1) Biomarker Activity (AID 2284269); conditions: primary human lung fibroblasts
In short: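 ELISA read-out of TIMP-1 from primary human lung fibroblast cultures 24 h after compound dosing; gain of signal relative to DMSO vehicle baseline defines activity.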

[7] = read-out: Matrix Metallopeptidase 1 (MMP1), MMP1 (gene 4312); experiment: BSK_BF4T_MMP1: BioMAP Diversity Plus: BF4T Assay for Matrix Metallopeptidase 1 (MMP1) Biomarker Activity (AID 2284270); conditions: primary human bronchial epithelial cells with fibroblasts
In short: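 MMP-1 quantified by ELISA in primary human bronchial epithelial/dermal fibroblast co-cultures, 24 hours post-dosing, with DMSO as baseline; parallel sulforhodamine B staining (560 nm) tracks overt cytotoxicity.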

[8] = read-out: Matrix Metallopeptidase 3 (MMP3), MMP3 (gene 4314); experiment: BSK_BF4T_MMP3: BioMAP Diversity Plus: BF4T Assay for Matrix Metallopeptidase 3 (MMP3) Biomarker Activity (AID 2284271); conditions: primary human bronchial epithelial cells with fibroblasts
In short: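 MMP-3 level read by ELISA after 24 h chemical exposure of bronchial epithelial cell/dermal fibroblast co-cultures, fitted upward relative to DMSO. Parallel cultures stained with 0.1% SRB after TCA fixation gauge overt cytotoxicity.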

[9] = read-out: Tissue plasminogen activator (tPA), PLAT (gene 5327); experiment: BSK_BF4T_tPA: BioMAP Diversity Plus: BF4T Assay for Tissue plasminogen activator (tPA) Biomarker Activity (AID 2284272); conditions: primary human bronchial epithelial cells with fibroblasts
In short: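 tPA level quantified by ELISA at 24 h post-treatment in bronchial epithelial/dermal fibroblast co-cultures, gain of signal scored against DMSO baseline. Parallel cultures stained with 0.1% SRB (560 nm) to flag overt cytotoxicity.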

[10] = BSK_BF4T_SRB: Viability Assessment in the BioMAP Diversity Plus: BF4T Assay (AID 2284274); conditions: primary human bronchial epithelial cells with fibroblasts
In short: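 Cytotoxicity measured as total protein: cells fixed with 10% TCA, stained with 0.1% SRB, read at 560 nm. Bronchial epithelial/dermal fibroblast co-culture, 24 h after dosing, with positive-direction fitting relative to DMSO.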

[11] = read-out: urokinase Plasminogen Activator (uPA), PLAU (gene 5328); experiment: BSK_BF4T_uPA: BioMAP Diversity Plus: BF4T Assay for urokinase Plasminogen Activator (uPA) Biomarker Activity (AID 2284275); conditions: primary human bronchial epithelial cells with fibroblasts
In short: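 uPA levels measured by ELISA at 24 hours in BF4T cultures (bronchial epithelial cells plus dermal fibroblasts) and compared with DMSO; cytotoxicity tracked in parallel cultures by sulforhodamine B staining.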

[12] = read-out: Matrix Metallopeptidase 9 (MMP9), MMP9 (gene 4318); experiment: BSK_BF4T_MMP9: BioMAP Diversity Plus: BF4T Assay for Matrix Metallopeptidase 9 (MMP9) Biomarker Activity (AID 2284276); conditions: primary human bronchial epithelial cells with fibroblasts
In short: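 MMP-9 levels were measured by ELISA after 24 h exposure of bronchial epithelial cell/dermal fibroblast co-cultures, with DMSO as baseline. Parallel cultures were stained with 0.1% SRB after TCA fixation, read at 560 nm, to flag overt cytotoxicity.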

[13] = read-out: Interleukin-8 (IL8), CXCL8 (gene 3576); experiment: BSK_IMphg_IL8: BioMAP Diversity Plus: IMphg Assay for Interleukin-8 (IL8) Biomarker Activity (AID 2284277); conditions: primary human endothelial cells with macrophages
In short: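 IL-8 levels were measured by ELISA 24 h after dosing in primary human venular endothelial cell–macrophage cultures, referenced to DMSO; parallel SRB staining monitored overt cytotoxicity.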

[14] = read-out: Intercellular Adhesion Molecule 1 (ICAM1), ICAM1 (gene 3383); experiment: BSK_BE3C_ICAM1: BioMAP Diversity Plus: BE3C Assay for Intercellular Adhesion Molecule 1 (ICAM1) Biomarker Activity (AID 2284278); conditions: primary human bronchial epithelial cells
In short: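 ICAM-1 quantified by ELISA and fitted against DMSO baseline, 24 h post-dosing in BE3C cultures of primary human lung bronchial epithelial cells. Cytotoxicity checked in parallel cultures by total protein SRB staining.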

[15] = read-out: Interferon-inducible T-cell alpha chemoattractant (ITAC), CXCL11 (gene 6373); experiment: BSK_BE3C_ITAC: BioMAP Diversity Plus: BE3C Assay for Interferon-inducible T-cell alpha chemoattractant (ITAC) Biomarker Activity (AID 2284279); conditions: primary human bronchial epithelial cells
In short: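 ELISA read-out of I-TAC after 24 h chemical dosing of human lung primary bronchial epithelial cells; gain-of-signal fit vs DMSO baseline. Parallel SRB total-protein staining (0.1% SRB, 10% TCA fixation, 560 nm) assessed cytotoxicity.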

[16] = read-out: Interleukin-8 (IL8), CXCL8 (gene 3576); experiment: BSK_BE3C_IL8: BioMAP Diversity Plus: BE3C Assay for Interleukin-8 (IL8) Biomarker Activity (AID 2284280); conditions: primary human bronchial epithelial cells
In short: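 Primary human bronchial epithelial cells (BE3C system) were exposed to test chemical for 24 h, and IL-8 levels were then measured by ELISA. Activity was fitted in the positive (gain-of-signal) direction against a DMSO negative-control baseline.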

[17] = read-out: Plasminogen Activator Inhibitor-1 (PAI1), SERPINE1 (gene 5054); experiment: BSK_BF4T_PAI1: BioMAP Diversity Plus: BF4T Assay for Plasminogen Activator Inhibitor-1 (PAI1) Biomarker Activity (AID 2284273); conditions: primary human bronchial epithelial cells with fibroblasts
In short: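 PAI-1 levels quantified by ELISA 24 h post-dosing in bronchial epithelial cell plus dermal fibroblast cultures. Signal gain referenced to DMSO baseline. Sulforhodamine B total-protein staining of parallel wells checked cytotoxicity.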

Measured: AC50

OCC(F)(F)C(F)(F)C(F)(F)C(F)(F)C(F)(F)C(F)(F)F
inactive: [1] | CD90, THY1 (gene 7070) | [2] | [3] | Decorin, DCN (gene 1634) | KRT18 (gene 3875) | [4] | [5] | [6] | [7] | [8] | [9] | [10] | [11] | [12] | [13] | [14] | [15] | [16]
active: [4] 49.5 µM | [5] 47.9 µM

FC(F)(F)C(F)(F)C(F)(F)C(F)(F)C(F)(F)C(F)(F)C(F)(F)I
active: [2] 52.7 nM | [4] 4.81 µM and 4.71 µM | [5] 2.4 µM and 2.55 µM
inactive: [1] | CD90, THY1 (gene 7070) | [2] | [3] | Decorin, DCN (gene 1634) | [6] | [7] | [8] | [9] | [10] | [11] | [12] | [13] | [14] | [15] | [16]

FC(F)(F)C(F)(F)CNCC(F)(F)C(F)(F)F
not listed: KRT18 (gene 3875) | [17]
inactive: all other assays above

O=C(O)C(F)(F)C(F)(F)C(F)F
active: Decorin, DCN (gene 1634) 30 µM
inactive: [1] | CD90, THY1 (gene 7070) | [2] | [3] | Decorin, DCN (gene 1634) | [4] | [5] | [6] | [7] | [8] | [9] | [10] | [11] | [12] | [13] | [14] | [15] | [16]

C=C(C)C(=O)OCC(F)(F)C(F)(F)C(F)(F)C(F)(F)C(F)(F)C(F)(F)C(F)(F)F
not listed: KRT18 (gene 3875)
inactive: all other assays above

O=C(O)C(F)(F)C(F)(F)OC(F)(F)F
not listed: KRT18 (gene 3875) | [17]
inactive: all other assays above

COC(=O)CCC(F)(F)C(F)(F)C(F)(F)C(F)(F)F
inactive: all assays above

FC(F)(F)C(F)(F)C(F)(F)C(F)(F)C(F)(F)CCI
not listed: KRT18 (gene 3875)
inactive: all other assays above

O=C(O)C(F)(F)C(F)(F)C(F)(F)C(F)(F)C(F)(F)C(F)(F)C(F)(F)C(F)(F)Cl
inactive: [1] | CD90, THY1 (gene 7070) | Decorin, DCN (gene 1634) | [5] | [13]
active: CD90, THY1 (gene 7070) 30 µM | [2] 51.9 µM and 50.3 µM | [3] 45.2 µM and 44 µM | Decorin, DCN (gene 1634) 21.3 µM | [4] 30.9 µM and 35.5 µM | [5] 51.5 µM | [6] 30 µM and 47.9 µM | [7] 48.7 µM and 55 µM | [8] 52.7 µM and 55.1 µM | [9] 10.7 µM and 5.95 µM | [10] 36.9 µM and 39.9 µM | [11] 45.3 µM and 46.1 µM | [12] 37.1 µM and 30 µM | [14] 45.1 µM and 45.8 µM | [15] 40.8 µM and 23.3 µM | [16] 38 µM and 30 µM

OCCCC(F)(F)C(F)(F)C(F)(F)C(F)(F)C(F)(F)C(F)(F)C(F)(F)F
active: [1] 58.5 µM | CD90, THY1 (gene 7070) 30 µM and 21.3 µM | [2] 40.5 µM and 45.3 µM | [3] 51.6 µM and 55.4 µM | Decorin, DCN (gene 1634) 51.2 µM and 52.2 µM | [4] 44.8 µM and 56.2 µM | [5] 48 µM | [6] 54.9 µM and 47.5 µM | [7] 46.8 µM | [8] 57.5 µM and 32.4 µM | [9] 56.6 µM and 47.7 µM | [10] 51 µM and 53.6 µM | [11] 47.8 µM and 45.7 µM | [12] 44.8 µM and 55.3 µM | [13] 47.5 µM | [14] 53.8 µM and 51.3 µM | [15] 45.9 µM and 46.9 µM | [16] 37.1 µM and 43 µM
inactive: [1] | [5] | [7] | [13]
